Screens deposited in PubChem BioAssay by several laboratories.
HIF-2a block = blocks HIF-2a reporter activity | 786-0 RCC cells HIF-2a reporter, luciferase luminescence, overnight | inhibition, % at 18.8 µM | actives 0.72% (n = 360,000) | AID 624352;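 active = inhibition of the luminescence signal of 40% or more relative to plate controls, in a single-dose primary screen at 18.75 µM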
TROY signal inh = inhibitors of TROY-dependent NF-kB signaling; Q293 LMP1-TROYcd NF-kB luciferase reporter, 4 h; inhibition, % at 10 µM; AID 1347056; actives 0.98% (n = 360,000);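 active = compounds whose plate-normalised and pattern-corrected inhibition of the luciferase reporter signal at the single screening dose is 50% or more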
Peg3 promoter = Peg3 promoter activity inhibition | HeLa PEG-Prom luciferase reporter, luminescence, overnight | inhibition, % at 20 µM | actives 1.7% (n = 360,000) | AID 588405;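 active = inhibition of at least 50% at 20 µM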
TWEAK-Fn14 inh = inhibitors of TWEAK-Fn14 interaction signaling; TWEAK-stimulated Fn14 reporter cells, luciferase luminescence, 8 h; inhibition, % at 10 µM; actives 2% (n = 360,000); in the data active = inhibition above about 50%
LMP1 NFkB inh = inhibitors of Epstein-Barr LMP1-induced NF-kappaB reporter. LMP1-induced NF-kappaB luciferase reporter cells, luminescence. inhibition, % at 12.5 µM. actives 0.69% (n = 350,000). AID 504558; in the data active = inhibition above about 41%;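 also: 0% = neutral control wells and 100% = reference inhibitor control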
TRPM1 prom inh = inhibitors of MITF-driven TRPM1 promoter in melanoma cells; SK-MEL-5 TRPM1 promoter luciferase, 24 h; inhibition, % at 12.5 µM; actives 0.83% (n = 330,000); AID 488899;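 active = mean inhibition across replicates of 60% or more, whatever share of single replicates reaches that level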
An asterisk follows results filed as active; nt = no result given; ! = a repeat was not active. Compounds with a hit are over-represented: about 4% of the library has one in this group of screens.

SMILES | HIF-2a block | TROY signal inh | Peg3 promoter | TWEAK-Fn14 inh | LMP1 NFkB inh | TRPM1 prom inh
COC(=O)C1=C(c2ccc(F)cc2OCc2ccccc2)C[C@@H]2CC[C@H]1N2C(=O)NCc1cccc(C(F)(F)F)c1 | 10 | 0 | 13 | 18 | 4 | 1
CCN1/C(=C\C=C\C2=[N+](CC)c3ccccc3C2(C)C)C(C)(C)c2ccccc21 | 74* | 65* | 97* | 100* | 71* | 102*
Fc1ccc(CNCCc2ccccc2F)cc1 | 3 | 70* | -14 | 30 | -12 | -3
C[C@]12CCC3C(C(=O)C[C@H]4C[C@@H](O)CC[C@]34C)C1CCC2=O (stereo not given in full) | 2 | -7 | 16 | 4 | 1 | 3
COc1cccc(CNC2CN3CCC2CC3)c1OC (stereo not given) | 12 | 7 | 0 | 68* | -3 | 0
C/C1=C\[C@@H](C)C/C=C/[C@H]2[C@@H]3O[C@]3(C)[C@@H](C)[C@H]3[C@H](Cc4c[nH]c5ccccc45)NC(=O)[C@]32C(=O)/C=C/C(=O)[C@@H]1O | 76* | -53 | 98* | -125 | 19 | nt
COC(=O)C1C2CC[C@@H](CC1OC(=O)c1ccccc1)N2 (stereo not given in full) | 0 | -11 | -7 | 4 | 90* | 2
COc1cc(C)c(CNCCc2c[nH]c3ccccc23)cc1C | 17 | -9 | 95* | -3 | 2 | 42
O=c1[nH]c2ccccc2n1C1CCN(C(CCc2ccccc2)c2nnnn2-c2ccc3c(c2)OCCO3)CC1 (stereo not given) | -33 | 59* | 90* | 70* | nt | nt
C[C@]12C[C@H](O)[C@@H](O)C[C@@H]1CC[C@@H]1[C@@H]2CC[C@]2(C)C(=O)CC[C@@H]12 | 6 | 9 | 8 | -24 | nt | nt
c1ccc2c(c1)[IH]c1ccccc1-2 | 52* | -7 | 96* | 13 | 24 | 88*
Cc1cc2c(cc1C)NP(=S)(c1ccccc1)N2 | -204 | 43 | -209 | 32 | -25 | -71
COc1ccc(-n2nnnc2C(c2ccccc2OC(F)(F)F)N2CCC(n3c(=O)[nH]c4ccccc43)CC2)cc1 (stereo not given) | -39 | 39 | 85* | -21 | nt | nt
COCCCNP1(=O)OCC(C)([N+](=O)[O-])CO1 (stereo not given) | 11 | 11 | 3 | 4 | -18 | -3
COc1ccc(NC(=O)N2C[C@@H]3C[C@@H](C2)c2cccc(=O)n2C3)c(OC)c1 | 8 | -1 | 0 | -32 | -3 | 10
O=S(=O)(c1cccc2ccccc12)N1Cc2ccccc2-n2nncc2C1 | -3 | 27 | 8 | 13 | 9 | nt
CN1C2CCC1C(C(=O)O)C(OC(=O)c1ccccc1)C2 (stereo not given) | 15 | -11 | -3 | 2 | -4 | -1
Cc1cccc(C)c1-n1nnnc1C(CCc1ccccc1)N1CCC(n2c(=O)[nH]c3ccccc32)CC1 (stereo not given) | 0 | 81* | 98* | 107* | nt | nt
O=C1NCN(c2ccccc2)C12CCN(C(CCc1ccccc1)c1nnnn1C1CCCCC1)CC2 (stereo not given) | -36 | 20 | 50 | 29 | nt | nt
CCN1C(=O)C(=C/C=C/c2ccco2)C(=O)N(CC)C1=S | 18 | -4 | 13 | 14 | 6 | 1
COC(=O)C1=C(c2ccc(OC)c(OC)c2)C[C@@H]2CC[C@H]1N2C(=O)NCC1CC1 | 13 | 4 | -9 | 9 | -1 | -4
C#CCCC[C@@H]1OC(=O)CNC(=O)C([C@@H](C)CC)NC(=O)[C@@H]2CCCN2C(=O)C([C@@H](C)CC)OC(=O)[C@H](Cc2ccccc2)N(C)C(=O)[C@H](C(C)C)NC(=O)C1(C)C (stereo not given in full) | -29 | 9 | 5 | 4 | nt | nt
O=[N+]([O-])c1ccc(CN2CC=C(c3ccccc3)CC2)cc1 | -16 | 1 | 9 | 22 | 43* | 7
CCc1ccc(N2C(=O)NC(=O)/C(=C/c3cccn3CCOc3ccc(C(C)CC)cc3)C2=O)cc1 (stereo not given) | 2 | 41 | -147 | 65* | -34 | 4
Cc1[nH]c2ccc(OC(F)(F)F)cc2c1CCNCc1ccc(Cl)cc1 | 17 | -17 | 111* | -33 | -2 | -5
SMILES | HIF-2a block | TROY signal inh | Peg3 promoter | TWEAK-Fn14 inh | LMP1 NFkB inh | TRPM1 prom inh
CC(C)COC(=O)c1ccccc1C(=O)OCC(C)C | -1 | -5 | 15 | 8 | -8 | 3
CC(C)C(O)(C(=O)OCC1=CCN2CCC(O)C12)C(C)O (stereo not given) | 6 | 2 | -1 | 1 | nt | nt
O=c1[nH]c(=S)[nH]c(O)c1N=Nc1ccc(SC(F)F)cc1 | -370 | 18 | -211 | 58* | 21 | -17
COc1ccc(CNCCc2ccc3c(c2)OCO3)cc1Br | -3 | -18 | 2 | -12 | 5 | 12
CN(C)c1ccc(CN2CC=C(c3ccc(F)cc3)CC2)cc1 | 7 | 25 | 10 | 3 | -4 | 9
c1cc2c(cc1-c1ccc3c(c1)OCO3)CNCc1cnnn1-2 | -252 | -24 | -205 | -44 | nt | nt
CCCc1nc2ccc(Br)cc2c(=O)n1-c1ccc([N+](=O)[O-])c(C(F)(F)F)c1 | -7 | 47 | 55* | 46 | 44* | 32
S=C(NCCc1ccccc1)N1Cc2cc(Br)ccc2-n2nncc2C1 | 1 | 17 | 12 | 5 | nt | nt
CC(=O)OC1CC(OC2C(O)CC(OC3C(O)CC(OC4CCC5(C)C(CCC6C5CCC5(C)C(C7=CC(=O)OC7)CCC65O)C4)OC3C)OC2C)OC(C)C1OC1OC(CO)C(O)C(O)C1O (stereo not given) | 82* | 43 | 107* | 80* | 76* | 80*
COc1ccc(C(=O)OCC2CN2c2cccc([N+](=O)[O-])c2)cc1 (stereo not given) | -34 | 4 | nt | -13 | nt | nt
CCOC(=O)[C@]12Cc3ccccc3[C@H]1N(CCC(=O)OC)C(=O)c1ccccc12 | 23 | 17 | nt | 7 | nt | nt
CC12CN3CN(C1)CC(c1ccccc1)(C3)C2=O | 6 | nt | 16 | 88* | 1 | 9
C=C1C(C)C2C(Cc3ccccc3)NC(=O)C23OC(=O)/C=C/C(O)CCCC(C)C/C=C/C3C1O (stereo not given) | -5 | -16 | 58* | -35 | 0 | -4
COC(=O)C1=C(c2ccc(OC(F)(F)F)cc2)C[C@@H]2CC[C@H]1N2C(=O)NCc1cc(C)oc1C(F)(F)F | 7 | 4 | 12 | 5 | 9 | 10
CC(C)c1ccc(N=Nc2c(O)[nH]c(=O)[nH]c2=O)cc1 | -153 | -54 | -192 | -27 | -5 | -53
COC(/C(C)=C/C=C/C(C)=C/c1coc(C)n1)C(C)C1CC(O)C2(C)OC2C=CC(C)C2CC(CC(=O)O2)CC2OC2C(=O)O1 (stereo not given) | 29 | 6 | -17 | 34 | -3 | 65*
